Anthrax LF prot – blocks Bacillus anthracis lethal factor protease. P15917. inhibition, % at 10 µM. AID 588501. multiplex microsphere protease cleavage assay, LF. hit rate 0.12% among 360,000; further: plate controls were buffer without enzyme for full effect and enzyme alone for no effect
Target sequence (P15917 whole entry, looked up): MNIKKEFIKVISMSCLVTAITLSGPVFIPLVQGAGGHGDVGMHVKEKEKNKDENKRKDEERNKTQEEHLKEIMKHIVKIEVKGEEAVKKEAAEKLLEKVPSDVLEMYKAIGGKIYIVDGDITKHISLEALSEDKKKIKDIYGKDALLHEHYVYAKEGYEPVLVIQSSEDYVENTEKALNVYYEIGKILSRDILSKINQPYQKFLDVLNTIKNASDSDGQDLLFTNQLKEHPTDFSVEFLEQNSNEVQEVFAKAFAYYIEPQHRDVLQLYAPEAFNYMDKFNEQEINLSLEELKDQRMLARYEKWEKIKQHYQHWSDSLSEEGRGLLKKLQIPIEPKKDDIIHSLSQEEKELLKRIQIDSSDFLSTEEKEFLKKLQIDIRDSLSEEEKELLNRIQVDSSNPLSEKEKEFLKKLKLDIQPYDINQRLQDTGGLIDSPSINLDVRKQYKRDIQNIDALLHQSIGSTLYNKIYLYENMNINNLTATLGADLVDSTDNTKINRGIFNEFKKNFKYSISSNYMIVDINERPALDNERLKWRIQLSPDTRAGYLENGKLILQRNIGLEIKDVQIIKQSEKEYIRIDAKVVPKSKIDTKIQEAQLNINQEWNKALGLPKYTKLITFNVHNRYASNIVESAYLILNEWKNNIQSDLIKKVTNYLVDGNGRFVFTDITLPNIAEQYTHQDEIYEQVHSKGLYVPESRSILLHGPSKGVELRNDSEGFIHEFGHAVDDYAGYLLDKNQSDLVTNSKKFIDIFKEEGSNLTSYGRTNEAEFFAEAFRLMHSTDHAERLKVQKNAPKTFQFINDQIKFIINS
Bead autofluor – flagged as autofluorescent in microsphere protease counterscreen | fluorescence intensity (no concentration beside the values) | hit rate 3.1% among 360,000 | compound autofluorescence counterscreen, microsphere flow cytometry; active compounds read high; in the data active means fluorescence intensity above about 16000; inconclusive means no clear call, values can overlap the other calls
BoNT A protease – inhibitors of Botulinum neurotoxin A light chain protease; multiplex microsphere protease substrate cleavage, flow cytometry; inhibition, % at 10 µM; hit rate 0.17% among 360,000; AID 588499; further: plate controls were buffer without enzyme for full effect and enzyme alone for no effect
BH1578 lux ind – quorum light induction in luxS cqsA deficient V. cholerae | V. cholerae BH1578 lux reporter, luminescence, 6 h | activation, % at 18.7 µM | hit rate 0.16% among 350,000; in the data active means activation mostly above about 9.7%, no sharp cut-off; inconclusive means no clear call, values can overlap the other calls; inactive means mostly below about 3.7%
BoNT F protease – blocks Botulinum neurotoxin F light chain protease. hit rate 0.22% among 360,000. Multiplex microsphere protease cleavage assay, flow cytometry. inhibition, % at 10 µM; in the data active means inhibition above about 35%, passing the limit was not always enough; inconclusive means no clear call, values can overlap the other calls; further: plate controls were buffer without enzyme for full effect and enzyme alone for no effect
Numbers without * were called inactive; i = inactive; u = inconclusive; x = no result shown. Compounds with a hit are over-represented: about 3.5% of the library has one in this group of screens. Unless noted, no stated cut-off is given here; in the data, active means inhibition above about 30%; inconclusive means no clear call, values can overlap the other calls; inactive means below that.

SMILES	Anthrax LF prot	Bead autofluor	BoNT A protease	BH1578 lux ind	BoNT F protease
COc1ccccc1NC(=O)c1ccccc1C(=O)O	-2	4182	-1	i	-1
CCS(=O)(=O)N1CCN(c2ccccn2)CC1	-1	26268*	-6	i	-12
Cc1c(O)ccc2c(CC(=O)N[C@@H](Cc3ccccc3)C(=O)O)cc(=O)oc12	11	2814	0	1	-1
COc1cc(C(C(=O)NC2CCCCC2)N(C(=O)Cc2c[nH]c3ccccc23)c2ccccc2C)cc(OC)c1OC (stereo unspecified)	-2	2433	0	0	-4
CC(=O)[C@H]1[C@H]([C@H](O)[C@H](O)CO)O[C@](O)(C(=O)O)C[C@@H]1O	-4	5624	-1	0	-6
O=C(NC12CCC(O)C(SC1)/C2=N/O)c1ccccc1 (stereo unspecified)	-11	19906*	4	i	7
O=C(CSc1nc2scc(-c3ccco3)c2c(=O)n1-c1ccccc1)N1CCOCC1	-1	21589*	-2	0	-3
O=C(/C=C/c1ccc(-c2ccccc2[N+](=O)[O-])o1)c1ccc(F)cc1	13	7400	17	i	4
CC(C)C(NC(=O)c1c(F)cccc1F)C(=O)N1CCN(c2ncccn2)CC1 (stereo unspecified)	-8	3433	0	i	-9
CC(=O)Nc1nc(C)c(Oc2ccccc2)c(=O)[nH]1	-12	20911*	2	i	3
O=S(=O)(c1cccs1)n1cccn1	-4	3505	0	-1	-8
Cc1ccc(C)c(NC(=O)CN(C)C(=O)c2nn(C)c(=O)c3ccccc23)c1	-2	4540	0	0	2
O=C(CCCSc1nc2ccccc2[nH]1)Nc1nnc(-c2ccccc2)o1	1	22546*	u	i	-1
COc1cc(OC)cc(C(=O)NC2CCN(Cc3nnnn3Cc3cccs3)CC2)c1	-2	25214*	-7	-12	-5
COc1ccccc1NC(=O)c1cccs1	-2	16647*	0	i	-3
COc1cccc(-n2c(C)c3c(OC)cccc(=O)c3c2C)c1	-2	3614	0	0	-10
COc1ccc(N2CS(=O)CC2=O)cc1 (stereo unspecified)	-2	2545	0	i	3
COc1ccc(NC(=O)CN(c2ccc(C)cc2)S(=O)(=O)c2c(C)nn(C)c2C)cc1OC	-4	22939*	0	-6	2
Cc1ccc2nc(C(F)OC(F)(F)F)[nH]c2c1 (stereo unspecified)	-2	17272*	-3	i	-7
CCCc1[nH]nc2c1C(c1cc(OC)cc(OC)c1)C(C#N)=C(N)O2 (stereo unspecified)	3	8833	0	0	-7
COc1ccc(NC(=O)c2ccc(C(=O)c3cc(OC)ccc3OC)cc2)cc1	1	20895*	6	0	6
CCOc1ccccc1-n1nnnc1SCc1nc2ccccc2s1	-3	17496*	-4	-1	-8
COc1ccc(C2=NOC(C(=O)NCc3ccco3)C2)cc1 (stereo unspecified)	-14	20757*	8	-1	9
CCN(CC)S(=O)(=O)c1ccc(C(=O)Nc2c3c(nn2C(C)(C)C)CS(=O)(=O)C3)cc1	-1	23143*	0	0	0
COc1ccc(NC(=O)c2ccccc2NC(=O)C2CCCCC2C(=O)O)cc1 (stereo unspecified)	-2	4484	-2	-1	u
SMILES	Anthrax LF prot	Bead autofluor	BoNT A protease	BH1578 lux ind	BoNT F protease
COc1ccccc1NC(=O)CN1CCOCC1	-6	3962	4	i	-33
CCCOC(=O)Nc1ccc(S(=O)(=O)Nn2cnnc2)cc1	-1	10933	0	i	0
Cc1ccccc1C(=O)Nc1ccccc1C(=O)NCc1ccccc1	-3	21881*	0	0	-2
O=C1CCN(Cc2ccccc2)C(=S)N1	3	3672	1	2	3
COCCn1c(C)nnc1SCC(=O)NNC(=O)c1ccc(Cl)cc1	-10	3911	-5	i	-24
Cc1cccc2c3nc4ccccc4nc3n(C)c12	7	4110	45*	i	4
OC(c1cccc(F)c1)c1ncc(-c2ccc(C(F)(F)F)cc2)[nH]1 (stereo unspecified)	-4	3822	0	-1	-4
CC1CCc2sc(C(=O)NCc3ccc(F)cc3)cc2C1 (stereo unspecified)	-5	24108*	u	3	-6
CCCN1CCN(CCNC(=O)Nc2cc(C)ccc2C)CC1	-4	2909	3	i	-2
CCc1ccc(OCC(=O)NNC(=O)c2ccc(NC(=O)C3CC3)cc2)cc1	1	6446	-3	0	3
CCCCC(CC)C1OCC(CN2CCCC2)O1 (stereo unspecified)	-3	19353*	u	-3	11
Cc1cccc(NC(=O)C2CCCN2C(=O)OCC(C)C)c1C (stereo unspecified)	-2	21398*	2	0	3
COc1ccc(CCNC(=O)c2ccccc2NC(=O)c2ccco2)cc1OC	-2	3086	0	0	-6
O=C(CN(CC1CCCO1)S(=O)(=O)c1ccc(S(=O)(=O)NC2CC2)cc1)Nc1ccccc1 (stereo unspecified)	-1	2779	0	-1	-2
CCC(=O)N1CCCC1(C)C(=O)Nc1ccc(C)c(C)c1 (stereo unspecified)	-8	3981	0	i	-4
COc1ccc(N(C)C(=O)CCC(=O)Nc2ccc3nc(N4CCOCC4)cc(C)c3c2)c(OC)c1	-2	16645*	0	2	-2
O=C(OCc1ccc(COC(=O)c2cccnc2Cl)cc1)c1cccnc1Cl	-7	4600	0	i	-4
O=C(Nc1nncs1)C(Sc1ccccc1)c1ccccc1 (stereo unspecified)	-2	2469	0	0	-7
CCN=c1scc(-c2ccco2)n1/N=C/c1ccc(OC)c(O)c1	-2	24329*	u	i	-4
CCn1cc(C(=O)OCC(=O)Nc2c(C)n(C)n(-c3ccccc3)c2=O)c(=O)c2ccc(C)nc21	-1	23317*	0	-11	2
Cc1cc(NC(=O)CSc2nnc(-c3ccncc3)n2N)ccc1Br	-1	2821	1	x	17
CC(=O)N1CCc2cc(NC(=O)c3ccc(C)cc3)ccc21	-2	21491*	-3	i	-3
Cc1cc(C)cc(OCCCn2ccnc2)c1	2	4227	-3	0	6
C[C@@H](C(=O)Nc1nccs1)N1C(=O)C2CC=CCC2C1=O (stereo partly specified)	-2	3580	0	1	8
Clc1ccc(-c2cnc(Oc3ccccc3)nc2)cc1	1	2405	0	2	-4
COc1cccc(CNCCNC(=O)c2nonc2N)c1	-3	24154*	-5	0	-9
COc1ccc(N2CCOCC2)c(NC(=O)c2ccc3c(c2)OCO3)c1	7	3702	-5	0	-10
COc1ccc(Nc2ccccc2)c(C)c1	-2	22653*	2	-1	-2
O=C(OCC#CCSc1nc2ccccc2o1)c1ccco1	-10	22148*	u	1	2
CCC(C)(C)n1nnnc1C(c1cc2ccc(OC)cc2[nH]c1=O)N1CCc2ccccc21 (stereo unspecified)	6	17938*	u	i	-4
